Test results reported in the supplement of paper PMC6555819.

Tests used:
Assay in all cases: PBM binding z-score (relative to random genomic background probes); higher = stronger binding; sequences stand for … in GC…GCGATTGACAGCGTAGAATGAAGG
[1] = tested on: PPARg:RXRa DBDmut IVT, anti-RXR (DBD mutation: RXRa K156A/R161A, NR concentration 270 nM, RXRa partner concentration 90 nM)
Method in brief: (§1)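 Antibodies against each partner of ligand-free nuclear receptor dimers (one per run) detected binding on custom Agilent 4×180K protein-binding microarrays after 1 h incubation. The double-stranded probes had 34-nt variable regions carrying direct-repeat seeds, single-nucleotide variants, half-site ablations and random human genomic background sequences. Binding z-scores, from regression-normalized fluorescence, use the random background probes as reference.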

[2] = tested on: PPARg:RXRa IVT, anti-PPARg (NR concentration 270 nM, RXRa partner concentration 90 nM)
Method in brief: as §1

[3] = tested on: PPARg DBDmut:RXRa IVT, anti-PPARg (DBD mutation: PPARg1 K132A/R137A, NR concentration 270 nM, RXRa partner concentration 90 nM)
Method in brief: as §1

[4] = tested on: PPARg DBDmut IVT, anti-PPARg (DBD mutation: PPARg1 K132A/R137A, NR concentration 270 nM)
Method in brief: as §1

[5] = tested on: PPARg homodimer (NR concentration 180 nM)
Method in brief: as §1

[6] = tested on: PXR:RXRa (NR concentration 270 nM, RXRa partner concentration 90 nM)
Method in brief: as §1

[7] = tested on: PXR homodimer (NR concentration 270 nM)
Method in brief: as §1

[8] = tested on: RARa:RXR (NR concentration 270 nM, RXRa partner concentration 90 nM)
Method in brief: as §1

[9] = tested on: RARa homodimer (NR concentration 270 nM)
Method in brief: as §1

[10] = tested on: RARb:RXRa (NR concentration 270 nM, RXRa partner concentration 90 nM)
Method in brief: as §1

[11] = tested on: RARb homodimer (NR concentration 270 nM)
Method in brief: as §1

[12] = tested on: RARg:RXRa (NR concentration 270 nM, RXRa partner concentration 90 nM)
Method in brief: as §1

[13] = tested on: RARg homodimer (NR concentration 270 nM)
Method in brief: as §1

[14] = tested on: RXRa DBDmut IVT, anti-RXR (DBD mutation: RXRa K156A/R161A, NR concentration 90 nM)
Method in brief: as §1

[15] = tested on: RXRa homodimer (NR concentration 180 nM)
Method in brief: as §1

[16] = tested on: THRa:RXRa (NR concentration 90 nM, RXRa partner concentration 90 nM)
Method in brief: as §1

[17] = tested on: THRa homodimer (NR concentration 90 nM)
Method in brief: as §1

[18] = tested on: VDR:RXRa (NR concentration 270 nM, RXRa partner concentration 90 nM)
Method in brief: as §1

[19] = tested on: VDR homodimer (NR concentration 270 nM)
Method in brief: as §1

Sequence	PBM binding z-score [1]	PBM binding z-score [2]	PBM binding z-score [3]	PBM binding z-score [4]	PBM binding z-score [5]	PBM binding z-score [6]	PBM binding z-score [7]	PBM binding z-score [8]	PBM binding z-score [9]	PBM binding z-score [10]	PBM binding z-score [11]	PBM binding z-score [12]	PBM binding z-score [13]	PBM binding z-score [14]	PBM binding z-score [15]	PBM binding z-score [16]	PBM binding z-score [17]	PBM binding z-score [18]	PBM binding z-score [19]
TCTAGTTGGTCAAAGGTCACACAATCGAAATGCG	3.58	6.28	1.49	2.13	4.36	5.97	2.1	7.76	3.91	5.16	5.17	7.33	7.01	1.98	8.48	4.11	2.21	5.52	3.09
ATCTGTAGGTTAGCTGGGGTCATTCAGACTAGGC	2.69	2.92	1.42	1.67	2.28	6.74	4.22	6.24	1.28	3.19	3.81	4.01	3.04	1.83	5.13	5.16	3.21	6.14	5.38
TGTCAAAGTCCAAAGGTAACGTAAGTATCCACAC	-0.118	1.79	0.417	1.16	0.272	0.511	-0.0654	0.938	0.285	1.93	1.08	1.64	1.23	0.368	0.946	1.11	-0.182	0.386	0.0854
GCTTGCGGGTCAAAGGTTATAGCATGAATAGAAT	6.08	6.75	0.506	0.0418	2.11	6.07	0.118	7.94	0.537	4.53	2.73	6.3	4.14	2.1	8.79	3.83	-0.22	5.03	0.927
TCTTGTAGATCAAGCAGGTTAAGAATGCCTGAGT	1.49	0.313	-0.142	0.577	-0.335	0.291	-0.153	0.248	-0.193	0.0521	0.163	-0.103	-0.0252	0.563	0.24	0.276	-0.376	0.48	0.0352
TCATATAGGTAATACAGGTGAAAGTCGGCATCTA	4.2	3.48	1.31	1.86	1.33	0.888	0.728	1.34	1.98	0.83	0.693	0.799	0.796	1.54	1.44	1.1	0.471	1.31	-0.0243
CCTAACGGGTCACTGACAGGTTATAGCATTTGGA	2.22	2.71	-0.265	-0.262	2.61	3.02	0.336	4.05	1.31	3.48	2.94	5.4	4.16	1.48	4.09	2.46	-0.159	3.21	0.931
GCTAGTTGGTCAGTAGAAGGTCACACACCGGTCG	1.12	2.07	-0.208	0.144	2.88	3.18	1.11	3.73	0.845	3.19	4.34	4.23	3.7	0.334	3.35	2.75	1.59	2.65	1.32
ATATGTAGGTTACATCCGGGTTATTCAGGCTATG	7.44	7.16	4.04	2.37	3.3	1.2	0.531	1.57	0.67	1.35	1.32	1.65	1.4	1.14	1.84	2.18	1.08	1.68	0.79
TCGAGTAGGTTACCAACGGGGCATTCAGCTTTCT	3.15	2.64	-0.246	0.0471	-0.456	-0.0163	-0.774	0.402	-1.51	0.936	0.583	1.52	0.504	0.191	0.733	0.042	-0.794	0.126	-0.578
TCTTGTAGATCAATAGAGGTTAAGAGAGTGCGCT	1.67	1.07	0.505	0.44	0.687	3.92	0.241	1.73	0.69	0.738	1.02	0.864	0.443	0.589	1.46	2.56	-0.485	2.79	0.473
CCTACTGGCCCATTCAGAGGTCATTGATCATATG	-0.184	0.996	-0.258	-0.298	2.98	4.67	2.7	4.14	1.58	2.81	3.64	2.97	2.56	0.948	3.56	3.04	1.71	3.58	3.87
CGAACTAGGTCATTGACAGGAAAGTGAATAGTAA	7.79	8.25	2.11	2.92	1.37	1.37	0.599	2.02	0.0841	3.59	2.15	3.65	3.62	2.19	2.61	2.27	0.512	1.73	0.797
TCATATAGGTATAAGGTGAAAGTCGGTGTGGTAA	2.8	2.27	1.02	0.854	1.32	0.935	0.866	1.62	1.54	1.23	1.17	0.768	0.521	1.77	1.35	2.68	2.4	1.06	0.494
GTACCAAGGTGAATAGATCGTTGATGAGTAGGCG	1.62	1.74	0.415	0.448	0.785	-0.0465	-0.049	0.221	0.712	1.13	0.231	0.664	0.719	-0.335	0.634	1.03	0.372	-0.155	-0.106
TCTATAAGTTGATTAGGGCAACCGAAACAGCGGA	2.11	1.45	0.91	0.949	0.532	0.227	0.561	0.489	0.661	1.13	0.772	0.61	0.741	1.23	0.5	1.11	0.212	0.463	0.543
ACTAGTTGGTCAGCTGAGGTCCCACACAATTCGG	0.847	1.02	-0.38	1.01	0.419	0.0973	-0.424	0.479	-0.0479	0.921	0.808	0.425	0.578	0.281	0.206	2.75	0.564	-0.0724	-0.00436
CCAGACAGGTGAGAAGGCAACTCAGCCTCGATTA	0.42	0.413	-0.447	-0.637	0.166	-0.0948	-0.133	-0.209	0.0696	0.272	0.103	0.0395	0.271	0.0472	0.0532	-0.202	-0.363	-0.345	0.221
TCATATAGGTAAAGGTGAAAGTTGAACGATATGA	4	4.73	1.52	1.41	1.62	2.3	0.333	3.46	0.78	2.25	2.08	2.34	1.51	0.648	3.71	1.79	-0.127	1.58	0.139
ATACCAAGATGATCGTGAGGTCGTTGATACTAAC	0.165	0.114	0.181	0.947	0.378	1.67	1.32	1.35	0.361	0.547	1.17	0.596	0.434	0.473	0.929	2.39	1.81	1.78	2.77
CCTCGGAGGACAACAGGAGCTCAGAGCTGCCAGA	0.0652	-0.614	-1.06	-2.08	-0.744	-0.836	-0.522	-0.894	-0.387	0.83	-0.211	0.18	0.813	0.0828	-0.62	0.178	-0.484	-0.533	-0.365
CGAACGAAGGCATGAGTTGATAGCAAATGCCGAT	-0.501	-0.459	-1.26	-0.962	-0.786	-0.575	-0.461	-0.544	-0.843	-0.545	-0.914	-0.373	-0.278	-0.249	-0.113	-0.643	-0.827	-0.373	-0.193
CCTCGTAGGACAGAAGGTCAGAGCTGTCCGCTTT	0.395	0.358	-0.69	-1.03	1.25	1.47	-0.0848	2.1	-0.0313	3.02	3.4	3.02	3.4	0.251	2.18	1.7	-0.0633	1.13	0.412
GCTCTGAGGACAAGGTCAGAGCTTTGTCCGTAGA	0.898	1.09	-0.229	-0.596	0.274	2	-0.088	2.88	-0.844	3.61	2.95	3.16	3.63	1.43	2.38	3.95	3.55	1.68	1.11
CGTCCAAGGTCAAAGGTCTGTGAAGAGATGACGG	3.5	4.39	1	0.0198	3.15	4.82	1.13	6.06	0.626	5.4	4.1	6.32	6.12	4.3	6.84	4.04	2.11	4.54	3.09
ATATGTAGGTTAAGGGTCATTCGGGTTGGTTCGC	7.7	8.1	6.59	4.92	8.66	6.02	3.75	6.67	3.12	3.43	3.7	4.87	3.3	2.32	6.11	3.39	1.95	6.18	5.4
TCTCGGAGGACAAGAAGGTCAGAGCTTTCCAGAG	1.27	0.839	-0.347	-1	0.686	1.71	1.64	1.69	0.0458	3.07	3.34	2.76	3.26	0.905	1.69	2.09	0.236	1.8	0.789
CCTGCTAGGTCATGCTCAGCTAATCTACAGTATG	4.78	3.37	0.405	0.309	0.827	0.957	-0.979	2.05	-0.229	3.75	2.76	3.89	4.39	2.05	2.4	2.57	0.87	1.33	0.178
AGTCAAAGTTCATCTAGGTAACGTCAGATATGCT	1.33	4.32	2.61	1.98	5.02	5.36	7.19	4.41	2.97	4.96	3.92	5.76	6.22	4.83	4.45	3.18	0.387	5.17	5.66
AGAATGAGCTTAAGATCAGGGAAACAGAATACAT	-0.826	-0.493	0.133	0.568	-0.142	-0.393	-0.0876	0.0208	-0.0937	-0.502	-0.611	-0.159	0.233	-0.641	-0.0967	-0.123	-0.875	-0.396	-0.392
